The inhibition is the relative decrease from the control value, in per cent.

Consider 51 compounds from PubChem BioAssay AID1053188 (Broad Institute, 2014).

Values joined by “and” are separate entries in the source; they are usually repeats but may differ in a detail not shown here. Equal values may be shown once. Screen size: about 83,000 compounds; about 780 (0.94%) were called active.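 The calls were made as follows: active = mean inhibition of at least 50% with a set share of replicates also reaching that level; inconclusive = no clear call, values can overlap the other calls; inactive = the rest.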 The entries come from a sample that favours actives as a whole. Some compounds were tested as several samples or in several runs, with calls that do not always agree.

The experiment can be described thus: inhibitors of CD40-induced NF-kB signaling, primary screen, BL2 cells, luciferase reporter, single point (AID 1053188).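 Also: 0% = neutral control wells and 100% = IKK inhibitor VII at 50 µM.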 The following applies: CD40L-induced, 4 h, stronger effect = higher value; at 10 µM unless noted.
Take `O=C(COc1ccccc1)Nc1ccc(C(=O)N2CCCC2)cc1`: the inhibition was -10.1% (inactive). Take `COc1ccc(S(=O)(=O)N2CCOCC2)cc1NC(=O)CSc1cc(C)ccc1C`: the inhibition was 2.01% (inactive). The figure for `O=C(Nc1ccc2c(c1)OCCO2)c1ccncc1` is -42.5% (inactive).

For the compound `O=C(CSc1ccccc1)Nc1cccc(S(=O)(=O)N2CCCCC2)c1`, the inhibition is -2.87% (inactive). Turning to `O=C(Nc1ccccn1)C1CCN(S(=O)(=O)c2ccc3c(c2)OCCO3)CC1`, the inhibition is -48.7% (inactive). `CS(=O)(=O)N1CCN(CC(=O)NC2CCCC2)CC1`: the inhibition was 4.72% (inactive). For `O=C(CCCCCCCC(=O)N1CCCCC1)N1CCCCC1`, the inhibition is -9.37% (inactive). In the case of `CCC1CCC2(CC1)NC(=O)N(CC(=O)Nc1ccc(OC)cc1)C2=O` (stereo unspecified), the inhibition was -0.377% (inactive). For `O=C(NCC1CCCO1)c1cc2c(s1)CCCC2` (stereo unspecified), the inhibition is -65.3% (inactive). Take `CS(=O)(=O)N1C[C@@H]2C(c3ccccc3)[C@H](C1)N2CC(F)(F)F` (stereo partly specified): the inhibition is 8.84% (inactive) and 23.5% (inactive).

In the case of `Cc1ccc(S(=O)(=O)NCCC(=O)NCc2ccc(Cl)cc2)cc1C`, the inhibition is 0.373% (inactive). For `O=C(Nc1nnc(Cc2ccccc2)s1)c1cnccn1` the value was -14% (inactive); for `COC(=O)Cc1c(-c2[nH]c3ccccc3c2CC(=O)OC)[nH]c2ccccc12`, -13.2% (inactive). Consider `Cn1cnc(S(=O)(=O)N2C[C@@H]3N[C@H](C2)C3c2ccc(/C=C/c3ccccc3)cc2)c1` (stereo partly specified), for which the inhibition is -5.55% (inactive) and 3.57% (inactive).

On to `O=C(Nc1ccccc1)Nc1nc2ccccc2s1`, for which the inhibition is -102% (inactive).

On to `NC(N)=N/N=C/c1ccc(OCc2ccc(Cl)cc2Cl)cc1`, for which the inhibition was 83.8% (active). For `CCOc1cc(C(=O)N(Cc2ccccc2)c2ccc(C)cc2)ccc1OCC(=O)N1CCOCC1` the value was -0.92% (inactive).

Turning to `NC(c1ccccc1)c1csc(NC(=O)Nc2cccc(C(F)(F)F)c2)n1` (stereo unspecified), the inhibition is 75% (active).

Regarding `O=C(NCC1CCCO1)c1ccc(S(=O)(=O)Nc2ccc(F)cc2)cc1` (stereo unspecified), the inhibition is 7.17% (inactive).

For `C/C=C/c1ccc(C2[C@H]3CNC[C@@H]2N3Cc2cccc(OC)c2)cc1` (stereo partly specified), the inhibition was -2.62% (inactive) and -20.4% (active). On to `CN(CCOc1ccccc1)C(=O)c1cc(-c2ccco2)nc2ccccc12`, for which the inhibition is 9.58% (inactive). For `O=C(Nc1cccc(C(F)(F)F)c1)c1cnccn1` the value was -0.813% (inactive); for `CC(C)c1nc(-c2ccccn2)no1`, -17.2% (inactive). As to `NC(=O)COC(=O)c1sc2cc(F)ccc2c1Cl`, the inhibition was -6.93% (inactive). As for `O=[N+]([O-])c1cccc(C2=NCCS2)c1`, the inhibition was 9.1% (inactive).

Consider `Cc1ccc(/C([O-])=C(/C(=S)NCc2ccco2)[n+]2ccccc2)cc1[N+](=O)[O-]`, for which the inhibition was 4.58% (inactive). For `CC(=O)Oc1ccc(-c2cccc(C(=O)N3CCCCC3)c2)cc1`, the inhibition is -16.5% (inactive). For the compound `COC(=O)c1sc(NC(=O)COC(=O)C2CCC2)c(C(=O)OC)c1C`, the inhibition was 2.99% (inactive). As to `Cc1cc(C(=O)OC(C)C(=O)NC2CCCCC2C)c(C)o1` (stereo unspecified), the inhibition was 16.2% (inactive).

For the compound `O=C1COc2c1ccc(O)c2O`, the inhibition is 12.2% (inactive). For `COc1ccc(S(=O)(=O)NCCc2c[nH]c3ccccc23)cc1OC` the value was 6.21% (inactive); for `CCc1nnc(NC(=O)c2cccc(S(=O)(=O)N(C)c3ccc(OC)cc3)c2)s1`, 2.59% (inactive). In the case of `O=C(c1cc(-c2ccco2)nc2ccccc12)N(Cc1nnc(-c2ccc(Cl)cc2)o1)C1CC1`, the inhibition is 50.6% (active). For `CCC(=O)Nc1nnc(S(=O)(=O)N2CCCc3ccccc32)s1`, the inhibition was 5.48% (inactive).

For the compound `COc1ccccc1C(=O)NC(CCSC)C(=O)NNC(=O)c1ccccc1C` (stereo unspecified), the inhibition is 0.904% (inactive). Regarding `CC(C)NC(=O)N1[C@H](C#N)[C@H](c2ccc(C#CC3CCCCC3)cc2)[C@H]1CO`, the inhibition was 52.1% (active). For `N#C[C@@H]1[C@@H](c2ccc(C#Cc3cccc(F)c3)cc2)[C@@H](CO)N1C(=O)C1CCC1` the value was -11.1% (inactive); for `CC(OC(=O)C1CC(=O)N(Cc2ccccc2)C1)C(=O)Nc1ccccc1[N+](=O)[O-]` (stereo unspecified), 7.76% (inactive). Take `CN(Cc1cccc2ncccc12)C(=O)CC1C(=O)NCCN1Cc1ccc(F)cc1` (stereo unspecified): the inhibition was -2.82% (inactive). Turning to `COc1ccccc1C(=O)NNC(=O)c1ccc(NC(=O)c2ccccc2)cc1`, the inhibition was 11.1% (inactive). For `O=C(C1CCOCC1)N1CC(=O)N2[C@H](CO)[C@@H](c3ccc(C#CC4CCCC4)cc3)[C@H]2C1` the value was -2.24% (inactive); for `COC(=O)CCNc1ccc2c(c1)OCCO2`, 49.8% (active).

Turning to `CN(C)CCCN(C(=O)c1ccc(S(=O)(=O)N2CCCCCC2)cc1)c1nc2cc3c(cc2s1)OCCO3`, the inhibition is -0.778% (inactive). The figure for `CCC(=O)N1[C@@H](CO)[C@@H](c2ccc(C3=CCCC3)cc2)C12CN(C(=O)COC)C2` is -9.07% [at 25 µM] (inactive). For `CCOC(=O)C1(Cc2cccc(OC)c2)CCN(Cc2csc(C(C)=O)c2)CC1` the value was 21.6% (inactive); for `COc1ccc2c3c(n(C)c2c1)[C@H](CO)N(C(C)=O)CC31CN(Cc2ccc(Cl)cc2)C1`, 68% [at 25 µM] (active). The figure for `Cc1cc(C)c2nc(N3CCC(C(=O)NCCN4CCOCC4)CC3)sc2c1` is -16.5% (inactive); for `C/C=C/c1cccc(-c2nc(C(=O)NCCN3CCCC3)cc3c2[C@@H](CCO)N([S@](=O)C(C)(C)C)C3)c1` it is -2.95% (inactive).

In the case of `c1ccc(C(=NNc2nc3ccccc3s2)c2ccccn2)cc1`, the inhibition was 72.5% (active).

For `O=C1COc2ccc(C(=O)COC(=O)c3ccccc3Cl)cc2N1`, the inhibition was -59.8% (inactive). For `COc1ccccc1C(=O)NC(CCSC)C(=O)N1CCN(C(C)=O)CC1` (stereo unspecified), the inhibition is 7.42% (inactive).
